# Reference: publication PMC4336329 (PLoS ONE, 2015)
# About 14,000 (4.5%) of roughly 310,000 compounds showed an effect of 50% or more. Effects have a minus sign here. This is one part of a sample in which strong results are shown more often than they occur.
# Biological target: human ether-à-go-go-related gene (hERG) potassium channel (human, UniProt Q12809)
# Assay: primary screen, population patch clamp on CHO cells stably expressing hERG; higher = less effect of the substance
# 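Note: peak tail current of the secondary pulse compared with the same well before compound.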
# human ether-à-go-go-related gene (hERG) potassium channel, sequence (Q12809 whole entry, looked up): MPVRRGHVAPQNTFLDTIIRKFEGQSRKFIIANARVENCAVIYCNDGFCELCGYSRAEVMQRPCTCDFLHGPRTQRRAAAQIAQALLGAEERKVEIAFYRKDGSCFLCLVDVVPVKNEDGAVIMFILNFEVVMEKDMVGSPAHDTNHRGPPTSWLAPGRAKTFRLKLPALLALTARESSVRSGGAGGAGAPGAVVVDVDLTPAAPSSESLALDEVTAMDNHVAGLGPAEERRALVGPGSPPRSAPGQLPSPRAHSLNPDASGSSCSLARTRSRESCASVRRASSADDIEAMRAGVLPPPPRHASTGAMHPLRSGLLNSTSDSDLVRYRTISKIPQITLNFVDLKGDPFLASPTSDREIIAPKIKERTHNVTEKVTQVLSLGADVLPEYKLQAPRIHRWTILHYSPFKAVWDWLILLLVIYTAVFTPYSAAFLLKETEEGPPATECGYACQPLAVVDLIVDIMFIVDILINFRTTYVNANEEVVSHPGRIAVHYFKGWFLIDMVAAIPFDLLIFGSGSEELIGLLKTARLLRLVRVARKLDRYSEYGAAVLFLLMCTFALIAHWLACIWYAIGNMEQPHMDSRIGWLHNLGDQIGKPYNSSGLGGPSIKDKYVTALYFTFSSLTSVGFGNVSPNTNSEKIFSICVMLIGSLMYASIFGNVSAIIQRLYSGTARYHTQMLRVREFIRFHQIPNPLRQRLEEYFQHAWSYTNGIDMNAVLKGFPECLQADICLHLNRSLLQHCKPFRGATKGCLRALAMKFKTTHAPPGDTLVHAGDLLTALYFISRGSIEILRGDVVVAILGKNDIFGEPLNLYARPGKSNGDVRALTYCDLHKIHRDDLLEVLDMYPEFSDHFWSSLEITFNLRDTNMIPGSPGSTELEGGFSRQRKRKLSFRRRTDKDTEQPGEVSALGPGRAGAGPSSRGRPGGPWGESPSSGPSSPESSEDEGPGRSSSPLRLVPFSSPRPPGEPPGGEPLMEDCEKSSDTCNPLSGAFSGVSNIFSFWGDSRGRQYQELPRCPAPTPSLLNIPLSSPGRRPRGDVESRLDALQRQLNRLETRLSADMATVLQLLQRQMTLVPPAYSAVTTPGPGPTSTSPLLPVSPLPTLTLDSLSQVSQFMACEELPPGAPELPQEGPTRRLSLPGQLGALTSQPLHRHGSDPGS
row,Structure (SMILES),"hERG current change (%, negative = inhibition) at 10uM"
1,CC(C)(C)c1ccc(/C=C2/SC(N3CCCC3)=NC2=O)cc1,-51.1%
2,Cc1ccc(CNC(=O)c2ccc(Cn3nc(C)cc3C)o2)cc1,-19.1%
3,Cc1ccc(-n2nc3c(=O)n(CC(=O)NCc4cccs4)nc(C)c3c2C)cc1,-20.1%
4,O=C(NCC1CCCCC1)C1(CC2CC(c3cccc(Br)c3)=NO2)CCNCC1 (stereo not drawn),-24.1%
5,CCN(CC)C(=O)CSc1nnc(-c2ccccn2)n1-c1ccc(C)c(C)c1,-24.8%
6,O=C(Nc1cccc(S(=O)(=O)Nc2ccc(Cl)cc2)c1)c1ccc(Cl)nc1,19.8%
7,CCC1(CC)NC(=O)N(CC(=O)OCC(=O)c2ccccc2OC)C1=O,0.647%
8,Cl.Oc1cccc(Nc2nc(-c3ccccc3Cl)nc3ccccc23)c1,7.09%
9,N#Cc1c(NC(=O)CSc2nc(-c3ccco3)cc(C(F)(F)F)n2)sc2c1CCCC2,12.3%
10,COC(=O)C1=C(c2ccc(Cl)c(C(F)(F)F)c2)C[C@@H]2CC[C@H]1N2C(=O)NCc1ccc2c(c1)OCO2,-12.9%
11,CN(C)CCCN(C(=O)c1cccs1)c1nc2cc3c(cc2s1)OCO3.Cl,-56.8%
12,CS(=O)(=O)O.Clc1cccc2c1Sc1ccccc1CC2N1CCNCC1 (stereo not drawn),-72.4%
13,CC(O)c1c(OCc2ccccc2)ncnc1OCc1ccccc1 (stereo not drawn),-15.5%
14,COc1ccc(CCNC(=O)c2cn3ccc(C)cc3n2)cc1OC,1.66%
15,CCOC(=O)C1(CCOc2ccccc2)CCN(Cc2cc(OC)ccc2OC)CC1,-73.2%
16,CCOP(=O)(c1ccccc1)c1nc(-c2ccccc2Cl)oc1N1CCCCC1 (stereo not drawn),-11.4%
17,CCc1ccc(C(=O)NNC(=O)CCc2nc3ccccc3c(=O)[nH]2)cc1,-7.54%
18,COc1ccc(C(=O)Nc2ccc(CN3CCOCC3)cc2)cc1,-1.82%
19,Cc1nnc(SCC(=O)Nc2cccc(Cl)c2)n1CC1CCCO1 (stereo not drawn),-7.41%
20,COc1cc(C)c(NC(=O)COc2cccc3c2OC(C)(C)C3)cc1OC,-7.8%
21,O=C(Nc1ccccc1C(=O)N1CCN(CCO)CC1)c1cccc([N+](=O)[O-])c1,7%

row,Structure (SMILES),"hERG current change (%, negative = inhibition) at 10uM"
1,O=C(c1ccc2nccnc2c1)N1CCCC(N2CCN(c3ccc(F)cc3)CC2)C1 (stereo not drawn),-9.66%
2,CCn1c(SCC#N)nc2ccccc2c1=O,2.7%
3,CCOC(=O)Cn1c(COc2ccccc2OC)[n+](C)c2ccccc21,7.4%
4,Cn1c(=O)n(C)c2cc(NC(=O)CSc3ccccc3)ccc21,4.01%
5,C#CCN(C(=O)c1ccc(OC2CCN(Cc3ccccn3)CC2)cc1)C1CCCCC1,-39.6%
6,COC(=O)c1c2c(nc3ccccc13)CCC2,-3.81%
7,CCOc1ccc(C(=O)N2CCN(Cc3ccccc3)CC2)cc1,-69.3%
8,O=C(NCCCN1CCCC1=O)c1ccc2c(=O)n(Cc3ccco3)c(=S)[nH]c2c1,-17.8%
9,CCN(CC)/C(N)=N/c1nc(C)cc(C)n1,7.16%
10,Cc1ccc(C(=O)COC(=O)CNC(=O)C(c2ccccc2)c2ccccc2)cc1[N+](=O)[O-],4.33%
11,CCCN(CCC)CCCNC(=O)c1cc2cc3ccc(OC)cc3nc2o1,-52.8%
12,COc1ccccc1CNC(=O)CCc1c(C)nc2cc(-c3ccccc3OC)nn2c1C,-11.5%
13,Cc1cc(C(=O)OCC(=O)Nc2cccc(F)c2)c(C)n1C1CC1,-2.59%
14,Cc1ccc(NC(=O)/C=C\C(=O)O)c([N+](=O)[O-])c1,21.4%
15,CC1Cc2ccccc2N1C(=O)CSc1nnc(N)s1 (stereo not drawn),13%
16,O=C(C1=C(O)C(=O)N(CCN2CCOCC2)C1c1ccccc1)c1cccs1 (stereo not drawn),-2.27%
17,Cc1cc(C)[n+](-c2ccc(Oc3ccccc3)c(S(=O)(=O)[O-])c2)[nH]1,13.6%
18,CC1(C)CC2(CC(c3ccccc3)Oc3cc(O)ccc32)NC(=S)N1 (stereo not drawn),-1.82%
19,O=C(Nc1ccc(N2CCN(C(=O)c3ccccc3)CC2)c(Cl)c1)c1cccnc1,-31.2%
20,Cc1ccccc1-n1c(C)c(C#N)c(=O)c(-[n+]2ccccc2)c1[S-],23.4%
21,Cl.O=C(NCCc1ccccn1)c1cc(-c2cccc3ccccc23)nc2ccccc12,-27.1%

row,Structure (SMILES),"hERG current change (%, negative = inhibition) at 10uM"
1,CCOC(=O)c1ccc2ncc(C(=O)OCC)c(NCc3ccco3)c2c1,-24.7%
2,Br.Cc1nc(C)c(-c2csc(Nc3cccc(O)c3)n2)s1,6.25%
3,C=CCn1c(O)c(N=Nc2ccccc2C)c2ccccc21,4.06%
4,Cc1nc2nc(SCC(=O)Nc3cccc(F)c3)[nH]c2cc1Br,23.2%
5,CCOc1ccc(C(=O)c2cc([N+](=O)[O-])ccc2N2CCOCC2)cc1,-20.4%
6,CCOC(=O)C1=C(C)N(C)C(=S)N(C)C1c1ccc(OC)cc1 (stereo not drawn),-10.5%
7,CCNC(=S)N1CCN(CCN=CC2=C(O)CC(c3ccco3)CC2=O)CC1 (stereo not drawn),0.166%
8,CCOC(=O)c1nn(-c2ccc(F)cc2)c(=O)cc1OCC(=O)N1CCN(c2ccccc2)CC1,-15.6%
9,Cc1ccc2c(c1)C1CN(C)CCC1N2S(=O)(=O)c1ccccc1 (stereo not drawn),-32.4%
10,Cc1nn(Cc2ccccc2Cl)c(C)c1C(=O)N1CCN(c2ccccc2)CC1,-58.6%
11,COc1ccc(OC)c(/C=N/NC(=O)CSc2nnc(C)n2-c2ccccc2)c1,-12.4%
12,Cl.Oc1cccc(C(O)CNCc2ccc(OCc3ccc(Cl)cc3Cl)cc2)c1 (stereo not drawn),7.89%
13,CCC(C)N(C(=O)COC(=O)CNC(=O)c1ccccc1F)C1CCS(=O)(=O)C1 (stereo not drawn),4.36%
14,COc1ccc(OCC(=O)Nc2cccc(-c3nc4ccccc4[nH]3)c2)cc1,-55.9%
15,FC(F)(F)c1ccccc1CNCc1ccncc1,4.43%
16,CN1C2C=C(N(CCc3ccccc3)C(=O)c3ccc(Cl)cc3)CC1CC2.Cl (stereo not drawn),-74.8%
17,COc1ccc(OCCCNCCc2ccccc2)cc1.O=C(O)C(=O)O,-57%
18,O=P(c1ccccc1)(c1ccccc1)c1nc(-c2ccc(Cl)cc2)oc1N1CCOCC1,-74.1%
19,Cc1cc(C)n(CC(=O)N2CCCC(N3CCN(c4ccccc4C)CC3)C2)n1 (stereo not drawn),-14%
20,CNCC(O)CN(c1ccccc1)c1ccccc1 (stereo not drawn),-39.8%
21,COc1ccc(CC(=O)NC(=S)Nc2ccc(S(N)(=O)=O)cc2)cc1,-17.6%

row,Structure (SMILES),"hERG current change (%, negative = inhibition) at 10uM"
1,Cc1cc(S(=O)(=O)N2CCCC2)ccc1OCC(=O)NCc1ccccn1,4.98%
2,CC(Nc1nc(N2CCCC2)nc2ccccc12)c1ccccc1 (stereo not drawn),-79.2%
3,Cc1nn(C)c(C)c1/C=N/NC(=O)c1csc2ccccc12,-2.45%
4,CCOC(=O)N1CCN(C(=O)C2CCN(Cc3ccc(O)c(OCC)c3)CC2)CC1.O=C(O)C(=O)O,20.2%
5,Cc1ccc(CNS(=O)(=O)c2c(N)n(C)c(=O)n(C)c2=O)cc1,8.77%
6,NC(=O)c1nsc(C(=O)N(c2cccc(F)c2)C(C(=O)NCc2ccccc2)c2ccc(O)cc2)c1N (stereo not drawn),-22.4%
7,CNC(C)Cc1ccccc1Sc1ccc(O)cc1.Cl (stereo not drawn),-66.7%
8,CN(C)CCCN(Cc1ccccc1)C(=S)Nc1ccc(SC(F)F)cc1,-75.1%
9,CCN(Cc1ccccc1)C(=O)COC(=O)c1cc(S(=O)(=O)Nc2c(C)n(C)n(-c3ccccc3)c2=O)ccc1C,-74.9%
10,COC(=O)CSc1nnc(CNc2ccc(F)cc2)o1,14.5%
11,Cc1ccccc1N1CCN(C2CCCN(C(=O)CCC3(C)CC3)C2)CC1 (stereo not drawn),-48.6%
12,COc1cc(S(=O)(=O)NCCN2CCOCC2)ccc1-n1cnnn1,17.5%
13,O=C(NCc1ccccn1)c1ccccc1OCc1ccc(Cl)cc1Cl,-1.04%
14,CCOc1ccc(CN(C)C(=O)CNC(=O)c2ccc(Br)o2)cc1OC,-2.55%
15,CCCn1c(N2CCN(C(=O)/C=C/C(=O)O)CC2)nc2ccccc21,9.76%
16,O=C(O)COc1cccc(/C=C2/SC(=S)N(Cc3ccccc3)C2=O)c1,0.27%
17,COC(=O)c1cc(C(=O)CC(C)C)c[nH]1,16.7%
18,Cc1cc(Cl)ccc1NC(=S)NCCCN1CCCC1=O,7.99%
19,CCn1c(=O)c(C(=O)NNS(=O)(=O)c2ccc(NC(=O)OC)cc2)c(O)c2ccccc21,-56.3%
20,COc1ccc([N+](=O)[O-])cc1NC(=O)C1(c2ccc(OC)c(OC)c2)CCOCC1,-14.4%
21,O=c1c2ccccc2nnn1COc1ccc(Cl)cc1Br,22.2%
